Several values for one entry are separate records, joined by “and”; a condition that tells them apart may be missing. Identical values can stand only once. Records with an inconclusive call do not appear. Activity calls are given as the source filed them. Calls follow the shape of the dose curve; as a rule, active = well fitted activation curve with a large enough effect; inconclusive = small, poorly fitted or top-dose-only effect; inactive = flat fitted curve, though single readings scatter. Numbered stars: 1 amine (or outer) side, 2 acyl side, 3 side chain; on linkers, the order of the positions; unused ones are H or OH. Bridge positions count the residues as written; N and C are the ends. Square brackets hold non-standard residues; d marks the D form. Peptide text beside a SMILES is read from it. I, II: the chains in the order shown. Actinocin(9to1) = Cc1c2oc3c(C)ccc(C(=O)[*:1])c3nc-2c(C(=O)[*:2])c(N)c1=O; NMeV = CN[C@H](C(=O)O)C(C)C; Sar = CNCC(=O)O
Assay: qHTS assay for environmental chemicals that activate the Aryl hydrocarbon Receptor (AhR) signaling pathway (AID 651777); also: nearly all actives have a fitted effect of over 15% in size; as to activation: % of control where 0% means no effect
Conditions: 1A2-DRE human hepatoma cells, luciferase, 24 h; activation: hits give high values
Description: National Center for Advancing Translational Sciences [NCATS]
NIH Chemical Genomics Center [NCGC]
U.S. Environmental Protection Agency [EPA]
National Institutes of Environmental Health Sciences [NIEHS]
National Toxicology Program [NTP]
The Aryl hydrocarbon Receptor (AhR) plays a critical role in the development of cancer or neoplasm and its formation is most likely due to genetic mutations and the influence of environment. Exposure to environmental pollutants such as polycyclic aromatic hydrocarbons (PAH), their halogenated derivatives and heterocyclic amines causes the induction of phase I and II enzymes. The transcriptional activation of CYP1A2 is directly regulated by AhR.
A cell based assay (1A2-DRE cells, developed by Puracyp, Inc., CA) was used to assess the activation of AhR. Human hepatoma cells were stably transfected with the dioxin response element (DRE) and CYP1A2 promoter fused to a luciferase gene. Increased luciferase activity can be used to identify the compounds that cause the induction of CYP1A2 and AhR activation.
1,200 cells in 5 uL/well were dispensed into white wall/solid bottom 1536-well plates using a Multidrop Combi (Thermo Scientific) dispenser. Following transfer of 23 nL compound or DMSO vehicle by a pin tool, the plates were incubated 24 hr at 37 C and 5% CO2. 5 ul One-Glo (Promega) was then added to each well and following 30 min incubation at room temperature, luciferase activity was quantified on a ViewLux CCD-based plate reader.
With `COc1cccc2c1C(=O)c1c(O)c3c(c(O)c1C2=O)C[C@@](O)(C(=O)CO)C[C@@H]3O[C@H]1C[C@H](N)[C@H](O)[C@H](C)O1` the activation was 1.88% (inactive). In the case of `CC(C)(Oc1ccc(Cl)cc1)C(=O)O`, the activation is reported as -2.05% (inactive). In the case of `Oc1c(I)cc(Cl)c2cccnc12`, the Potency is reported as 44.7 µM (active). In the case of `C[C@H]1C[C@H]2[C@@H]3CCC4=CC(=O)C=C[C@]4(C)[C@@]3(Cl)[C@@H](O)C[C@]2(C)[C@@]1(O)C(=O)CO`, the activation is reported as 0.38% (inactive). With `C[C@]12CC[C@@H]3c4ccc(O)cc4CC[C@H]3[C@@H]1CC[C@@H]2O` the activation was 1.98% (inactive). In the case of `CC(O)C(=O)O` (stereo not given), the activation is reported as -0.164% (inactive). With `CC(=O)O[C@]1(C(C)=O)CC[C@H]2[C@@H]3C[C@H](C)C4=CC(=O)CC[C@]4(C)[C@H]3CC[C@@]21C` the activation was 0.858% (inactive) and 1.58% (inactive). In the case of `CN(C)/N=N/c1nc[nH]c1C(N)=O`, the activation is reported as 1.65% (inactive). With `Cc1cc(=O)n(-c2ccccc2)n1C` the activation was -0.814% (inactive). For `CC/C(=C(/CC)c1ccc(O)cc1)c1ccc(O)cc1`, the activation was -2.75% (inactive) and -1.46% (inactive). For `COC1=CC(=O)C[C@@H](C)[C@]12Oc1c(Cl)c(OC)cc(OC)c1C2=O`, the activation was 0.113% (inactive). In the case of `CC(=O)Oc1ccc(C(c2ccc(OC(C)=O)cc2)c2ccccn2)cc1`, the activation is reported as 0.887% (inactive). With `CCCCCCc1ccc(O)cc1O` the activation was 1.13% (inactive) and 0.133% (inactive). In the case of `C=CCc1ccc(O)c(OC)c1`, the activation is reported as 1.13% (inactive) and 0.0788% (inactive). With `CN(C)C(=S)SC(=S)N(C)C` the activation was -0.314% (inactive). In the case of `Oc1ccc(Cl)cc1Sc1cc(Cl)ccc1O`, the activation is reported as 6.02% (inactive). With `CC(C)(C)CC(C)(C)c1ccc(OCCOCC[N+](C)(C)Cc2ccccc2)cc1` the activation was 2.85% (inactive) and 2.84% (inactive). In the case of `Oc1c(Cl)cc(Cl)cc1Sc1cc(Cl)cc(Cl)c1O`, the activation is reported as 4.24% (inactive) and -3.25% (inactive). With `CC(O)(P(=O)(O)O)P(=O)(O)O` the activation was 0.149% (inactive). With `O=C(O)CCCCC(=O)O` the activation was 0.177% (inactive). For `NC(=NCCCCCCN=C(N)/N=C(\N)Nc1ccc(Cl)cc1)/N=C(\N)Nc1ccc(Cl)cc1`, the activation was 2.77% (inactive) and -7.14% (inactive) and -8.81% (inactive). For `O=c1ccc2ccccc2o1`, the activation was -0.0038% (inactive) and -0.214% (inactive) and 9.96% (inactive). For `C=C(CC)C(=O)c1ccc(OCC(=O)O)c(Cl)c1Cl`, the activation was 2.74% (inactive). For `Cc1c2oc3c(C)ccc(C(=O)N[C@@H]4C(=O)N[C@H](C(C)C)C(=O)N5CCC[C@H]5C(=O)N(C)CC(=O)N(C)[C@@H](C(C)C)C(=O)O[C@@H]4C)c3nc-2c(C(=O)N[C@@H]2C(=O)N[C@H](C(C)C)C(=O)N3CCC[C@H]3C(=O)N(C)CC(=O)N(C)[C@@H](C(C)C)C(=O)O[C@@H]2C)c(N)c1=O` (I: T[dV]P[Sar][NMeV] / II: T[dV]P[Sar][NMeV]; ester I:1-I:C, II:1-II:C; linker I:N-II:N via Actinocin(9to1)), the activation was 1.62% (inactive) and 1.67% (inactive). In the case of `Nc1ccc(C(=O)O)cc1`, the activation is reported as -0.596% (inactive).
Potency is read from the fitted curve at half-maximal effect.
